The results in this text go back to PubChem BioAssay.

Results filed as inconclusive are left out. Values without a mark were called inactive. Calls of active or inactive are those of the source.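 The calls were made as follows, unless noted: active = viability at or below 27.92% in each of two runs, the all-compound median minus 4 SD; inconclusive = no clear call, values can overlap the other calls; inactive = the rest.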

One test can be described thus: viability of HCT116 without oncogenic beta-catenin – human colon tumor cells, pilot screen (AID 823;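 active = cell viability at or below a set limit in both duplicate runs, the limit being the all-compound median minus 4 SD, cut at about 23% in these data, passing the limit was not always enough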;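 also: 0% = wells killed by 20 µM Hyamine and 100% = untreated DMSO cell wells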). The conditions noted are these: HCT116 beta-catenin knockout viability, CellTiter-Glo, 60 h; at 10 µM; hits give low values.
As usually defined, the viability is a read-out of living cells in per cent, often relative to untreated cells. Take `COc1ccccc1N1CCN(C(=O)CCCC2=NS(=O)(=O)c3ccccc3N2)CC1`: the viability was 97.3%. The same measure, in the same setting: next, `COc1ccc(-c2nc(C#N)c(NCCN(C)C)o2)cc1`: 101%; `O=C(Nc1cccc(OC(F)(F)F)c1)c1ccc(Br)o1`: 81.6%. Take `Cc1sc2nc(SCC(=O)OC(C)C)n(C)c(=O)c2c1C`: the viability was 105%. Still for that read-out and setting: next, `CNC(=O)CN1C(=O)CSc2nc(C)cc(C)c21`: 99.9%; `CCSc1nnc(Cn2c(=O)sc3ccccc32)n1-c1ccc(OC)cc1`: 92.1%; `CCOc1ccccc1NC(=O)CSc1nc2c(c(=O)n1C)SC(C)C2` (stereo not given): 92.3%.

Consider `CCC(C)NC(=O)CCS(=O)(=O)c1ccc2c(c1)n(C)c(=O)c(=O)n2C` (stereo not given), for which the viability was 103%.

With `COc1ccc(-n2ncc3c(N(C)C4CCCCC4)ncnc32)cc1`, the viability was 85.5%. On the same count and under the same terms, next, `CCOC(=O)CCc1c(C)n(CC)c2ncnn2c1=O`: 102%. The same measure, in the same setting: next, `Cc1ccc(S(=O)(=O)N2CCN(Cc3ccccc3C(F)(F)F)CC2)cc1`: 78%; `Cc1nc(N2CCN(C(=O)c3ccco3)CC2)c2c3c(sc2n1)CCC3`: 79.8%; `CCOC(=O)c1nnn(-c2nonc2N)c1CN(C)Cc1ccccc1`: 84%. The same measure, in the same setting: next, `O=C(CN1CCOc2ccccc21)NCc1ccc(F)cc1`: 91.4%; `NC(=O)CCc1c[nH]c2ccccc12`: 91%; `CC1CC(C)(C)Nc2ccc(OC(=O)c3ccco3)cc21` (stereo not given): 1.57% (active).

For `Cc1cc(NC(=O)CN2CCCCC2C)nc2c1c(=O)oc1ccccc12` (stereo not given), the viability is 102%. Take `Cc1cc(NC(=O)C2CC(c3ccc(F)cc3)=NO2)n(-c2ccccc2)n1` (stereo not given): the viability was 97.1%. On to `O=C(Nc1ncc(Br)s1)C(Cc1ccccc1)n1cccc1` (stereo not given), for which the viability is 63.7%. The same measure, in the same setting: next, `COC(=O)C1CCN(C(=O)c2ccc(Cl)c(S(=O)(=O)NCc3cccnc3)c2)CC1`: 101%; `CCOC(=O)c1ccc(NC2c3ccccc3C(=O)N2c2cccnc2)cc1` (stereo not given): 65.5%. Same read-out and setting: next, `C=CCOC(=O)C1=C(C)NC(=O)NC1c1ccc(OC(=O)c2ccco2)c(OC)c1` (stereo not given): 93.6%.

The nature of a further test: viability of PTEN-null HCT116 cells – cell-based, HCT116 clonal line, CellTiter-Glo, pilot screen (AID 824).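 Also: 0% = 20 µM Hyamine control and 100% = vehicle cell control.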 Conditions: HCT116 PTEN-deleted viability, 60 h, at 10 µM, hits give low values. For orientation: In ATP-based viability assays light output follows the ATP content of the culture.
With `Cc1c(/C=N/n2cnnc2)c2ccccc2n1C`, the viability was 95.3%. Same read-out and setting: next, `Cn1c(C(=O)N2CCC(C(=O)N3CCOCC3)CC2)cc2sccc21`: 98.8%. The same measure, in the same setting: next, `CCN1CCN(CC(=O)Nc2cccc(C)c2C)C(=O)C1=O`: 90.9%; `CCOC(=O)N1CCN(CC(=O)Nc2cc3c(cc2C(C)=O)OCO3)CC1`: 98.9%; `Cc1c(C#N)c2ncn(Cc3ccccc3)c(=O)c2n1-c1ccccc1`: 83.8%. Same read-out and setting: next, `C=C(C)Cn1c(C2CC(=O)N(Cc3ccccc3)C2)nc2ccccc21` (stereo not given): 93.2%. Take `COc1ccc(OC)c(NC(=O)COC(=O)c2ccc(S(=O)(=O)N3CCOCC3)cc2)c1`: the viability was 91.9%. Same read-out and setting: next, `OC(COc1cccc2ccccc12)CN1CCN(c2ccccn2)CC1` (stereo not given): 81.7%; `Cc1nnc(SCC(=O)NC(C)c2ccccc2)[nH]c1=O` (stereo not given): 99.3%. Still for that read-out and setting: next, `CCOC(=O)c1sc(N)nc1-c1ccccc1`: 94.5%. As to `CCP(=O)(c1ccccc1)C(C)(C)O` (stereo not given), the viability is 93.9%.

In the case of `Cc1nn(C)c(C)c1NS(=O)(=O)c1ccccc1`, the viability was 88.4%.

In the case of `CC(C)c1nnc(NC(=O)c2ccc(S(=O)(=O)N3CCOCC3)cc2)s1`, the viability is 99.3%. With `CCCSC1=N/C(=C\c2ccsc2)C(=O)S1`, the viability was 99.2%. For `c1ccc2c(c1)CCCN2c1nc2ccccc2n2cnnc12`, the viability is 83.3%. Take `Cn1c(C(=O)NCCN2CCc3ccccc3C2)cc2c(=O)n(C)c3ccccc3c21`: the viability was 72.5%.

In the case of `O=C(NCc1cccnc1)c1ccc(CS(=O)(=O)c2ccc(Br)cc2)o1`, the viability was 92.8%. Same read-out and setting: next, `COc1ccccc1N1CCN(C(=O)CCCC2=NS(=O)(=O)c3ccccc3N2)CC1`: 92.4%; `COc1ccc(-c2nc(C#N)c(NCCN(C)C)o2)cc1`: 97.5%. Same read-out and setting: next, `O=C(Nc1cccc(OC(F)(F)F)c1)c1ccc(Br)o1`: 75.1%; `Cc1sc2nc(SCC(=O)OC(C)C)n(C)c(=O)c2c1C`: 94.8%; `CNC(=O)CN1C(=O)CSc2nc(C)cc(C)c21`: 97.8%. Same read-out and setting: next, `CCSc1nnc(Cn2c(=O)sc3ccccc32)n1-c1ccc(OC)cc1`: 86.5%.
